From PubChem BioAssay (EPA / NIEHS)
Several values for one entry are separate records, joined by “and”; a condition that tells them apart may be missing. Equal entries are not always repeated. Inconclusive results are not listed. The source holds several records for some structures; these can differ, active in one and inactive in another. Activity calls are given as the source filed them. The calls were made as follows, unless noted: active = hit-call score of the fitted dose curve at least 0.9, where 1 is the maximum; inactive = score below 0.9.

Tests used:
[1] = ACEA_ER_80hr: ACEA Biosciences xCELLigence Real-Time Cell Analysis on Estrogen Receptor Agonism for Proliferation (AID 2282667; active = hit-call score of the fitted dose curve at least 0.9, where 1 is the maximum); details: T47D proliferation, impedance (xCELLigence), 80 h
Summary of the method: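 T47D human breast cells were seeded on electrode plates, monitored overnight, then exposed continuously to compounds in eight-point 1:4 dilutions from 100 uM (max 0.5% DMSO). Impedance-based growth was read at 80 h, fitted upward relative to DMSO.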

[2] = ATG_CRE_CIS: Attagene CIS-FACTORIAL HepG2 Assay for human cAMP Responsive Element (CRE) binding protein 3 (AID 2282926); details: HepG2 CRE cis-reporter, Attagene multiplexed mRNA; actives raise or lower the signal
Summary of the method: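 HepG2 cells transiently transfected with a multiplexed reporter library (CRE-driven unit among them) were dosed for 24 h. Reporter mRNA was quantified by RT-PCR, fluorescent labelling, HpaI digestion and capillary electrophoresis, with bidirectional fitting against DMSO baseline.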

[3] = target: CCAAT/enhancer-binding protein beta (Homo sapiens) (UniProt P17676); assay: ATG_C_EBP_CIS: Attagene CIS-FACTORIAL HepG2 Assay for human CCAAT/Enhancer Binding Protein (C/EBP) beta (AID 2282927); details: HepG2 Attagene cis-factorial transcription factor reporter; actives raise or lower the signal
Summary of the method: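 Following a 24 h incubation with test chemical, transfected HepG2 cells yielded RNA whose reporter transcripts were quantified by RT-PCR and fluorescent capillary electrophoresis, with DMSO serving as baseline for bidirectional fitting.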

[4] = ATG_CMV_CIS: Attagene CIS-FACTORIAL HepG2 Assay for human CMV (Internal Marker) (AID 2282928); details: HepG2 CMV promoter reporter, transcription factor profiling; actives raise or lower the signal;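 also: endpoint acts as a background internal control marker rather than a target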
Summary of the method: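 Cell system: HepG2, transiently transfected multiple reporter units under cis promoters. Exposure: 24 h. Detection: RT-PCR, FAM labeling, HpaI digestion, capillary electrophoresis. Analysis: bidirectional, DMSO baseline.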

[5] = ATG_DR4_LXR_CIS: Attagene CIS-FACTORIAL HepG2 Assay for human Liver X Receptor (LXR), DR4 submotif (AID 2282929); details: HepG2 Attagene DR4 cis-reporter, mRNA transcription; actives raise or lower the signal
Summary of the method: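 Transiently transfected HepG2 liver cells; cis-regulated reporters; 24 h dosing. RT-PCR plus CE read-out of reporter mRNA. DMSO baseline, bidirectional curve fitting.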

[6] = target: Aryl hydrocarbon receptor (Homo sapiens) (UniProt P35869); assay: ATG_Ahr_CIS: Attagene CIS-FACTORIAL HepG2 Assay for human Aryl Hydrocarbon Receptor (Ahr) (AID 2282930); details: HepG2 AhR cis-factorial reporter transcription; actives raise or lower the signal
Summary of the method: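 Values derive from bidirectional fitting against DMSO negative control. Underlying signal: cis-element reporter mRNA in transiently transfected HepG2, harvested 24 h post-dose and measured by RT-PCR plus capillary electrophoresis.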

[7] = ATG_AP_1_CIS: Attagene CIS-FACTORIAL HepG2 Assay for human Activator Protein 1 (AP-1) (AID 2282931); details: HepG2 Attagene cis-factorial AP-1 reporter mRNA; actives raise or lower the signal
Summary of the method: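 We transfected HepG2 cells transiently with a set of cis-regulated reporter transcription units, dosed them for 24 h, and quantified reporter mRNA via RT-PCR and capillary electrophoresis, scoring gain or loss of signal relative to DMSO.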

[8] = ATG_AP_2_CIS: Attagene CIS-FACTORIAL HepG2 Assay for human Activator Protein 2 (AP-2) (AID 2282932); details: HepG2 AP-2 cis-reporter, Attagene transcription factor profiling; actives raise or lower the signal
Summary of the method: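 HepG2 cells were transiently transfected with multiple cis-promoter reporter transcription units and dosed for 24 h. Reporter mRNA was measured by RT-PCR with capillary electrophoresis fluorescence; bidirectional fits relative to DMSO baseline.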

[9] = ATG_BRE_CIS: Attagene CIS-FACTORIAL HepG2 Assay for human Bone Morphogenetic Protein (BMP) Response Element (BRE) (AID 2282933); details: HepG2 BMP response element reporter, Attagene transcription factor profiling; actives raise or lower the signal
Summary of the method: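 A HepG2 multiplex reporter system measured inducible reporter mRNA 24 h post-dosing. Detection: RT-PCR, 6-FAM primer extension, HpaI digestion, capillary electrophoresis. Activity fitted bidirectionally relative to DMSO.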

[10] = target: Retinoic acid receptor alpha (Homo sapiens) (UniProt P10276); assay: ATG_DR5_RAR_CIS: Attagene CIS-FACTORIAL HepG2 Assay for human Retinoic Acid Receptor Alpha (RARE), DR5 submotif (AID 2282934); details: HepG2 Attagene cis-factorial RARE DR5 reporter, mRNA; actives raise or lower the signal;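 as to AC50: reporter responds to endogenous RAR alpha beta and gamma in HepG2 not RARA alone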
Summary of the method: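 Endpoint fitted in both directions relative to DMSO as negative control. It reflects DR5 cis-element reporter mRNA induction in transiently transfected HepG2 cells, measured 24 h after dosing through RT-PCR and fluorescent capillary electrophoresis.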

Chain of Retinoic acid receptor alpha (Homo sapiens) (P10276 whole entry, looked up): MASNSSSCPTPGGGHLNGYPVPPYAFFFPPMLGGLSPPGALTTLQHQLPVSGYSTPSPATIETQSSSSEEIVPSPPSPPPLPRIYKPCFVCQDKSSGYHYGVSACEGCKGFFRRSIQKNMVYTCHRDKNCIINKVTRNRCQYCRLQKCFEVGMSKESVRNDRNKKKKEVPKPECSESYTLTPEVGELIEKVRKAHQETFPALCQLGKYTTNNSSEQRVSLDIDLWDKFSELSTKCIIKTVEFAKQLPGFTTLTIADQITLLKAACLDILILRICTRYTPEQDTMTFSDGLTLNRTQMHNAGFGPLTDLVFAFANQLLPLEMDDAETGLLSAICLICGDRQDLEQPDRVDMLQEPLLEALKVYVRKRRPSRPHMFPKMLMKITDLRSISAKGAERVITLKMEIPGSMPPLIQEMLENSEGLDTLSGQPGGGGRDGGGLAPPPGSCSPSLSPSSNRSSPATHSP
Chain of Aryl hydrocarbon receptor (Homo sapiens) (P35869 whole entry, looked up): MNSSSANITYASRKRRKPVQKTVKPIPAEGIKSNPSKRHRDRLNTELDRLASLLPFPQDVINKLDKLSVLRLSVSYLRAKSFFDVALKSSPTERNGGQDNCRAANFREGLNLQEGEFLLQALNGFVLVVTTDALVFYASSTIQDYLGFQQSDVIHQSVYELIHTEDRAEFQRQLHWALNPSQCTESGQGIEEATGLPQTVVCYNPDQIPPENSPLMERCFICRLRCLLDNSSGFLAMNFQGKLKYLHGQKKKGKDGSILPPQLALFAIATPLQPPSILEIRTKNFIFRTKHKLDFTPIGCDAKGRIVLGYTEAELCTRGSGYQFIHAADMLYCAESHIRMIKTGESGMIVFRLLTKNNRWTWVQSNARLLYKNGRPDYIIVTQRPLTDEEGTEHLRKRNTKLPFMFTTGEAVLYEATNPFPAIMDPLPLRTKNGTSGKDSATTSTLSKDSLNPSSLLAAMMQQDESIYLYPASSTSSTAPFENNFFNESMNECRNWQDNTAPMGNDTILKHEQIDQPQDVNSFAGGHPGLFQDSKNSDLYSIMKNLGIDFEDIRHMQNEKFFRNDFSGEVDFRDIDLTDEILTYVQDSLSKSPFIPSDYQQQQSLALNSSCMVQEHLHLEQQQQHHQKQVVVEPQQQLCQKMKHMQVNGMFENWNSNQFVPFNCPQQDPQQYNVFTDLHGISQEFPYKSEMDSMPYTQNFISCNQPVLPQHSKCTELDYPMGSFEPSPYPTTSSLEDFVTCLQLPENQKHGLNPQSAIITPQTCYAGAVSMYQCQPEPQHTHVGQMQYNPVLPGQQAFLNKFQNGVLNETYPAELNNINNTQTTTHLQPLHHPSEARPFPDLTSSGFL
Chain of CCAAT/enhancer-binding protein beta (Homo sapiens) (P17676 whole entry, looked up): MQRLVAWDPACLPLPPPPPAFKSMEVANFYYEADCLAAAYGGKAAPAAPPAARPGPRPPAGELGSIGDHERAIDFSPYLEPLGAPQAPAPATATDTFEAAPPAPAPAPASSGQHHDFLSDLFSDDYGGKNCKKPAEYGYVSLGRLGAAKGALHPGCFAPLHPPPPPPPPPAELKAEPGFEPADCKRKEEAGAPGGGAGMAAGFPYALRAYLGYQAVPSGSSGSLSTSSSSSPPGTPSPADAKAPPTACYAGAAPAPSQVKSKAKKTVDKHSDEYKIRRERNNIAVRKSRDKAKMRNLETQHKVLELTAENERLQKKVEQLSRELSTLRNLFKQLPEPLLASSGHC

SMILES | AC50 [1] | outcome [2] | outcome [3] | outcome [4] | outcome [5] | outcome [6] | outcome [7] | outcome [8] | outcome [9] | outcome [10] | outcome [1] | AC50 [4] | AC50 [6] | AC50 [7] | AC50 [2] | AC50 [5] | AC50 [8] | AC50 [10]
O=C(OCCOCCOCCOC(=O)c1ccccc1)c1ccccc1 | 10.8 µM (active) | inactive | inactive | inactive | inactive | inactive | inactive | inactive | inactive | inactive |  |  |  |  |  |  |  | 
COC(=O)CCC(F)(F)C(F)(F)C(F)(F)C(F)(F)F |  | inactive | inactive | inactive | inactive | inactive | inactive | inactive | inactive | inactive | inactive |  |  |  |  |  |  | 
OCC(F)(F)C(F)(F)C(F)(F)C(F)(F)C(F)(F)C(F)F |  | inactive | inactive | inactive | inactive | inactive | inactive | inactive | inactive | inactive | inactive |  |  |  |  |  |  | 
FC(F)(F)C(F)(F)C(F)(F)C(F)(F)C(F)(F)CCI |  | inactive | inactive |  | inactive |  |  | inactive | inactive | inactive | inactive | 97.7 µM (active) | 32.1 µM (active) | 59.9 µM (active) |  |  |  | 
O=C(O)C(F)(F)C(F)(F)C(F)(F)C(F)(F)C(F)(F)C(F)(F)C(F)(F)C(F)(F)Cl |  | inactive | inactive | inactive |  |  | inactive | inactive | inactive | inactive | inactive |  |  |  | 50 µM (active) | 39.1 µM (active) and 34.7 µM (active) | 83.2 µM (active) | 
Cc1ccc(S(=O)(=O)NCl)cc1 |  | inactive | inactive | inactive | inactive |  | inactive | inactive | inactive |  | inactive |  | 66.9 µM (active) and 61.9 µM (active) |  |  |  |  | 
FC(F)(F)C(F)(F)C(F)(F)C(F)(F)C(F)(F)C(F)(F)CCS |  | inactive | inactive | inactive | inactive | inactive | inactive | inactive | inactive | inactive | inactive |  |  |  |  |  |  | 
CC(C)(C)C(=O)CC(=O)C(F)(F)C(F)(F)C(F)(F)F |  | inactive | inactive | inactive | inactive | inactive | inactive | inactive | inactive | inactive | inactive |  |  |  |  |  |  | 
FC(F)(F)C(F)(F)C(F)(F)C(F)(F)C(F)(F)C(F)(F)C(F)(F)I |  | inactive | inactive | inactive | inactive | inactive | inactive | inactive | inactive | inactive | inactive |  |  |  |  |  |  | 
C=C(C)C(=O)OCC(F)(F)C(F)(F)C(F)(F)F |  | inactive | inactive | inactive | inactive | inactive | inactive | inactive | inactive | inactive | inactive |  |  |  |  |  |  | 
O=P(O)(O)OCCC(F)(F)C(F)(F)C(F)(F)C(F)(F)C(F)(F)C(F)(F)F |  | inactive | inactive | inactive | inactive | inactive | inactive | inactive | inactive | inactive | inactive |  |  |  |  |  |  | 
O=C(O)C(F)(F)C(F)(F)OC(F)(F)F |  | inactive | inactive | inactive | inactive | inactive | inactive | inactive | inactive | inactive | inactive |  |  |  |  |  |  | 
OCC(F)(F)C(F)(F)C(F)(F)C(F)F |  | inactive | inactive | inactive | inactive | inactive | inactive | inactive | inactive | inactive | inactive |  |  |  |  |  |  | 
O=S(=O)(O)c1ccc2ccccc2c1 |  | inactive | inactive | inactive | inactive |  | inactive | inactive | inactive |  | inactive |  | 42.7 µM (active) and 40.3 µM (active) |  |  |  |  | 
O=C(O)C(F)(F)C(F)(F)C(F)(F)C(F)(F)C(F)(F)C(F)(F)C(F)(F)C(F)(F)C(F)(F)C(F)(F)C(F)(F)C(F)(F)C(F)(F)F |  | inactive | inactive | inactive | inactive | inactive |  | inactive | inactive | inactive | inactive |  |  | 42.8 µM (active) |  |  |  | 
C=C(C)C(=O)OCCC(F)(F)C(F)(F)C(F)(F)C(F)(F)C(F)(C(F)(F)F)C(F)(F)F |  | inactive | inactive | inactive | inactive | inactive | inactive | inactive | inactive | inactive | inactive |  |  |  |  |  |  | 
CC/C=C\CCOC(C)=O |  | inactive | inactive | inactive | inactive | inactive | inactive | inactive | inactive | inactive | inactive |  |  |  |  |  |  | 
O=C(O)C(F)(OC(F)(F)C(F)(OC(F)(F)C(F)(F)C(F)(F)F)C(F)(F)F)C(F)(F)F (centres undefined) |  | inactive | inactive | inactive | inactive | inactive | inactive | inactive | inactive | inactive | inactive |  |  |  |  |  |  | 
CCCCC(CC)COP(=O)(O)OCC(CC)CCCC (centres undefined) |  | inactive | inactive | inactive |  | inactive |  | inactive | inactive | inactive | inactive |  |  | 60.6 µM (active) |  | 42 µM (active) |  | 
C(=C(c1ccccc1)c1ccccc1)c1ccccc1 | 0.647 µM (active) | inactive | inactive |  |  | inactive |  | inactive | inactive | inactive |  | 30 µM (active) |  | 36.7 µM (active) |  | 59 µM (active) |  | 
CCc1c(Br)c(Br)c(Br)c(Br)c1Br |  | inactive | inactive | inactive | inactive | inactive | inactive | inactive | inactive |  | inactive |  |  |  |  |  |  | 16.4 µM (active)
FC(F)(Br)C(F)(F)C(F)(F)C(F)(F)C(F)(F)C(F)(F)Br | 42.7 µM (active) | inactive | inactive | inactive | inactive | inactive | inactive | inactive | inactive | inactive |  |  |  |  |  |  |  | 
